Results filed as inconclusive are left out. Calls of active or inactive are those of the source. Unless noted, calls follow the shape of the dose curve; as a rule, active = well fitted curve in the direction sought with a large enough effect in the repeat runs; inconclusive = weak or mixed curves; inactive = no such curve, though single readings can be large; an effect the other way counts as inactive or inconclusive.
Assays:
[1] = qHTS assay to identify small molecule antagonists of the estrogen receptor beta (ER-beta) signaling pathway - cell viability counter screen (AID 1259382);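 also: HEK293T cells carrying ER-beta-UAS-bla reporter stimulated with estradiol; series mostly up to about 92 µM; nearly all actives have a fitted effect of over 55% in size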
How it was run: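 Viability is scored by CellTiter-Glo luminescence (30 min, room temperature) in ER-beta-UAS-bla HEK293T wells already read for reporter fluorescence. Compound exposure lasts 16 hr at 37C alongside 1nM 17-beta-estradiol in charcoal-stripped serum medium.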

[2] = qHTS assay to identify small molecule agonists or antagonists of the thyroid stimulating hormone receptor (TSHR) signaling pathway - wild type cell line counter screen (AID 1259384; calls by dose curve)
How it was run: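 Counter screen in untransfected Hek293: compounds (15-point titration, triplicate) plus phosphodiesterase inhibitor Ro20-1724 added after 18 h plating; 30 min RT. Intracellular cAMP via competitive d2/cryptate immunoassay, 1 h incubation.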

[3] = biological target: Thyrotropin receptor (Homo sapiens) (UniProt P16473); assay: qHTS assay to identify small molecule antagonists of the thyroid stimulating hormone receptor (TSHR) signaling pathway (AID 1259385; calls by dose curve; also: nearly all actives have a fitted effect of over 20% in size)
How it was run: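 Antagonist mode: compound-treated TSHR-expressing HEK293 cells were stimulated with 1.5 ng/mL TSH (final) in presence of Ro20-1724 for 30 min at RT. HTRF cAMP detection after 1 h; each compound tested at 15 concentrations, triplicate.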

[4] = qHTS assay to identify small molecule agonists of the estrogen receptor alpha (ER-alpha) signaling pathway in the presence of an antagonist - cell viability counter screen (AID 1259386);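 also: series mostly up to about 92 µM; cells exposed to compounds for 22 h at 37 °C before the viability read; nearly all actives have a fitted effect of over 30% in size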
How it was run: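 In this counter screen, compound effects on VM7Luc4E2 viability were tested in the presence of the antagonist ICI-182,780 at 10.0nM final. Compounds were dosed at 15 concentrations, exposure lasted 22hr, and the CellTiter-Fluor signal was read.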

[5] = biological target: Progesterone receptor (Homo sapiens) (UniProt P06401); assay: qHTS assay to identify small molecule agonists of the progesterone receptor (PR) signaling pathway (AID 1346784; calls by dose curve; also: nearly all actives have a fitted effect of over 30% in size)
How it was run: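 Beta-lactamase reporter read-out: after 16 hr compound treatment at 37C and a further 2 hr at room temperature with LiveBLAzer B/G FRET substrate, fluorescence was measured in PR-UAS-bla HEK 293T cells grown in 2% charcoal-stripped serum.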

[6] = qHTS assay to identify small molecule antagonists of the progesterone receptor (PR) signaling pathway - cell viability counter screen (AID 1346798);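 also: HEK293T PR-UAS-bla cells stimulated with the agonist R5020; series mostly up to about 92 µM; nearly all actives have a fitted effect of over 50% in size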
How it was run: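 HEK293T PR-UAS-bla, 2% charcoal-stripped FBS; 4 hr pre-plate; cpd + R5020, 16 h 37C; LiveBLAzer read first; then CellTiter-Glo 30 min RT, luminescence.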

[7] = qHTS assay to identify small molecule agonists of the progesterone receptor (PR) signaling pathway - cell viability counter screen (AID 1346799; calls by dose curve; also: nearly all actives have a fitted effect of over 45% in size)
How it was run: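 Luminescence from CellTiter-Glo, added after the beta-lactamase FRET read in the same wells, gave cytotoxicity in PR-UAS-bla HEK293T cells treated with compounds for 16 hr at 37C.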

[8] = qHTS assay to identify small molecule antagonists of the TGF-beta/Smad signaling pathway - cell viability counter screen (AID 1346824); also: nearly all actives have a fitted effect of over 50% in size
How it was run: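 Cytotoxicity counter-screen run in the same wells as the beta-lactamase Smad reporter read: CellTiter-Glo luminescence after 30 min at room temperature. HEK 293T SBE-bla cells had 5 hr compound exposure at 37 C with TGF-beta1 (0.25 ng/mL stock).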

[9] = qHTS assay to identify small molecule agonists of the TGF-beta/Smad signaling pathway - cell viability counter screen (AID 1346829); also: top concentration of the series differs between compounds; nearly all actives have a fitted effect of over 45% in size
How it was run: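 Here the cytotoxicity of library compounds is measured in SBE-bla HEK 293T cells treated for 5 hr, using CellTiter-Glo added to wells already read for the beta-lactamase reporter.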

[10] = qHTS assay to identify small molecule agonists of the TGF-beta/Smad signaling pathway (AID 1346859; active = well fitted activation curve with a large enough effect in the signal ratio in the repeat runs, not every such curve was filed as active; the % refers to the signal ratio; also: series mostly up to about 77 µM)
How it was run: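 SBE-bla HEK 293T, 4,000 cells/well, plated o/n; cpd in DMSO, 5 hr, 37 C/5% CO2; B/G FRET substrate 2 hr RT; ex 405, em 460/530 nm.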

[11] = Human pregnane X receptor (PXR) small molecule agonists, qHTS cell viability counter screen (AID 1346977); also: nearly all actives have a fitted effect of over 50% in size
How it was run: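 PXR-Luc HepG2, 2,000 cells/well, 5% charcoal-stripped FBS; 5hr settle; cpd 24hr, 37C/5% CO2; CellTiter-Fluor at 23hr, read 1hr later (fluorescence).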

[12] = Caspase-3/7 induction in HepG2 cells by small molecules, qHTS assay (AID 1346978); also: nearly all actives have a fitted effect of over 15% in size
How it was run: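 Caspase-3/7 induction was measured by Caspase-Glo 3/7 luminescence (30 min, room temperature) after a 17 hr compound exposure of wild-type HepG2 cells seeded at 2,000 per well and pre-incubated 5 hr.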

[13] = Caspase-3/7 induction in CHO-K1 cells by small molecules, qHTS cell viability counter screen (AID 1346979); also: nearly all actives have a fitted effect of over 35% in size
How it was run: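 Cells (CHO-K1, wild type) are plated at 1,500 per well and incubated 5hr. Test compounds in DMSO are then pinned in, followed by 16hr at 37C and 5% CO2. Viability is read by CellTiter-Fluor fluorescence after 1hr.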

[14] = Caspase-3/7 induction in CHO-K1 cells by small molecules, qHTS assay (AID 1346980); also: nearly all actives have a fitted effect of over 15% in size
How it was run: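 Luminescent Caspase-Glo 3/7 read (30min, room temperature) quantified apoptosis induction. Cells were wild-type CHO-K1, treated with compound for 17hr at 37 C and 5% CO2.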

[15] = Caspase-3/7 induction in HepG2 cells by small molecules, qHTS cell viability counter screen (AID 1346981); also: series mostly up to about 92 µM; nearly all actives have a fitted effect of over 30% in size
How it was run: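 In this quantitative HTS counter screen, compounds delivered in DMSO were left on unmodified HepG2 cells for 16 hr at 37 C. Viability was then determined fluorometrically with CellTiter-Fluor, in parallel with caspase-3/7 induction in the same wells.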

[16] = biological target: Nuclear receptor subfamily 1 group I member 2 (Homo sapiens) (UniProt O75469); assay: Human pregnane X receptor (PXR) small molecule agonists, qHTS assay (AID 1346982); also: nearly all actives have a fitted effect of over 35% in size
How it was run: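 Reporter HepG2 cells expressing PXR-Luc are cultured in charcoal-stripped FBS (5%), treated with compounds for 24 hr at 37 C, and assayed by ONE-Glo luminescence after 30 min at room temperature.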

[17] = biological target: Progesterone receptor (Homo sapiens) (UniProt P06401); assay: qHTS assay to identify small molecule antagonists of the progesterone receptor (PR) signaling pathway (AID 1346795; active = well fitted inhibition curve with a large enough effect in the signal ratio in the repeat runs, not every such curve was filed as active; the % refers to the signal ratio)
How it was run: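 Read-out is fluorescence from the LiveBLAzer B/G FRET substrate, cleaved by a UAS-controlled beta-lactamase in PR-UAS-bla HEK293T cells after 16 hr exposure to compound plus 1 nM promegestone (final), followed by 2 hr at room temperature.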

[18] = biological target: Thyrotropin-releasing hormone receptor (Homo sapiens) (UniProt P34981); assay: qHTS assay to identify small molecule antagonists of the thyrotropin-releasing hormone receptor (TRHR) signaling pathway (AID 1346877; active = well fitted inhibition curve with a large enough effect in the repeat runs, not every such curve was filed as active; also: series mostly up to about 51 µM)
How it was run: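 Kinetic fluorescence (3 min, 1 s resolution) following stimulation with TRH at 1 nM final; HEK293 cells bearing human TRHR; 5 min compound preincubation at RT; concentration-response over 15 points, triplicates.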

[19] = biological target: Thyrotropin-releasing hormone receptor (Homo sapiens) (UniProt P34981); assay: qHTS assay to identify small molecule agonists of the thyrotropin-releasing hormone receptor (TRHR) signaling pathway (AID 1346891; calls by dose curve; also: series mostly up to about 58 µM)
How it was run: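 Intracellular calcium rise, read as fluorescence every second for 3 min, served as the agonist signal in dye-loaded HEK293 cells expressing TRHR; each compound ran at 15 concentrations in triplicate.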

Measured: Potency

Sequence of Nuclear receptor subfamily 1 group I member 2 (Homo sapiens) (O75469 whole entry, looked up): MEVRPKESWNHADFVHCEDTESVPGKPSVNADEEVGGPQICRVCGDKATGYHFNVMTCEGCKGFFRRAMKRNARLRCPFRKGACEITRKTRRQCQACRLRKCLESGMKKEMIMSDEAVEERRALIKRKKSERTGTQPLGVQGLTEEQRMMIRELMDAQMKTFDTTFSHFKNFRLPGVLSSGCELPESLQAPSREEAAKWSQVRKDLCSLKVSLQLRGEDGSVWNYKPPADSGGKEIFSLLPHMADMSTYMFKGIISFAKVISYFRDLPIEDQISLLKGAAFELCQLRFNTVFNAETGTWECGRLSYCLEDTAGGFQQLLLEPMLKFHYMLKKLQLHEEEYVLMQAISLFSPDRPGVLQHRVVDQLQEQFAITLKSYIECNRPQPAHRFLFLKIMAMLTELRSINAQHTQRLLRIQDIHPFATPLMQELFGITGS
Sequence of Thyrotropin receptor (Homo sapiens) (P16473 whole entry, looked up): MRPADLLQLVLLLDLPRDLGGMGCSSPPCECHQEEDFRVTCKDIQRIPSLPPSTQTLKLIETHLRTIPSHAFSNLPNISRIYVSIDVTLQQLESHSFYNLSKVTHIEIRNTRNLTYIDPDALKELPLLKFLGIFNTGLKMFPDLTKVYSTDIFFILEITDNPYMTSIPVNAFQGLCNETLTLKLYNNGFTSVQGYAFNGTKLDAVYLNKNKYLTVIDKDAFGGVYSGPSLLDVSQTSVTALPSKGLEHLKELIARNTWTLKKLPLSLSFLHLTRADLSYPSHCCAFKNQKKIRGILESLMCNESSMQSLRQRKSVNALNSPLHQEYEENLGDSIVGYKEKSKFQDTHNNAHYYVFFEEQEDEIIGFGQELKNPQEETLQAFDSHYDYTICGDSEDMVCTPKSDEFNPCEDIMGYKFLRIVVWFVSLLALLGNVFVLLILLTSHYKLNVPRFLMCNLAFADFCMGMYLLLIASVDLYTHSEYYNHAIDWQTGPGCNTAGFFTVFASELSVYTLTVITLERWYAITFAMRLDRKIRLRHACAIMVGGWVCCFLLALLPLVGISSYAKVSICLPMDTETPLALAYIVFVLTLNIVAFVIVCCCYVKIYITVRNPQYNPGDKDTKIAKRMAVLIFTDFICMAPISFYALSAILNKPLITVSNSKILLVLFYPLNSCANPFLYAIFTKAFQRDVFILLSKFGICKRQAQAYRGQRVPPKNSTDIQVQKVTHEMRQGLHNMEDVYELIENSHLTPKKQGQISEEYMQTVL
Sequence of Thyrotropin-releasing hormone receptor (Homo sapiens) (P34981 whole entry, looked up): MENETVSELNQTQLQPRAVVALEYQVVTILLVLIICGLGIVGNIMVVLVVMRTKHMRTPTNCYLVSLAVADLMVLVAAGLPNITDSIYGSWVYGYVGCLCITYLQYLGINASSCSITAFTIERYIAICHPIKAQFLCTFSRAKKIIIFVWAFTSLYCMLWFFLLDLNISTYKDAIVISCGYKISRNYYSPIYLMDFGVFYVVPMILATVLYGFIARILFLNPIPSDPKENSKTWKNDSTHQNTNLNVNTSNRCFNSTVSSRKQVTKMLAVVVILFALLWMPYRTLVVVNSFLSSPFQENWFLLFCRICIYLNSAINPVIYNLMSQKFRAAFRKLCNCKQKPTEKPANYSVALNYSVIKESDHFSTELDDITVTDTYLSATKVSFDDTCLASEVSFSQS
Sequence of Progesterone receptor (Homo sapiens) (P06401 whole entry, looked up): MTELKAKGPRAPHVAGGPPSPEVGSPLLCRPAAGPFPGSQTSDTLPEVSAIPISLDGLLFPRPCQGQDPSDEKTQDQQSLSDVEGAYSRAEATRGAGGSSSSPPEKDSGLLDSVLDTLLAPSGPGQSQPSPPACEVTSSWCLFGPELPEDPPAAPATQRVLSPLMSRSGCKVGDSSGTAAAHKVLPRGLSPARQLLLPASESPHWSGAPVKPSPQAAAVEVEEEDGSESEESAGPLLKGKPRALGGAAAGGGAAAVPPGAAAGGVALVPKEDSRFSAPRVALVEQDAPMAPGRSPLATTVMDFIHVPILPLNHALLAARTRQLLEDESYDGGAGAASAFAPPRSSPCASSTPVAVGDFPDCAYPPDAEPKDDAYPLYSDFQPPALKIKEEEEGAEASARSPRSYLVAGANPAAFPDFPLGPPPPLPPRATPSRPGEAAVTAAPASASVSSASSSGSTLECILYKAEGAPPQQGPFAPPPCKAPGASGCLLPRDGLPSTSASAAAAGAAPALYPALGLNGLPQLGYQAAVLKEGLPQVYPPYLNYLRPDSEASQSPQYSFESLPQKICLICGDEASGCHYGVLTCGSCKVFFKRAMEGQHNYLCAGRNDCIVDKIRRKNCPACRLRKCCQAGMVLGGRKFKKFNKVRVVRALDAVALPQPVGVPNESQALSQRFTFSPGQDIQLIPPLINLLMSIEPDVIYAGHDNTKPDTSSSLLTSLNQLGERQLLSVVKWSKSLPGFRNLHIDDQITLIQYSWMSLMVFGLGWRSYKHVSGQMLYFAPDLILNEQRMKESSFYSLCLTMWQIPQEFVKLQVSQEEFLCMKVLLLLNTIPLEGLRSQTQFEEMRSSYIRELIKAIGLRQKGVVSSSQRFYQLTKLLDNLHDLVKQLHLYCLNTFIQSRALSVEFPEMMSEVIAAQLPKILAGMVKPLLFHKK

CCCCCCCCCCCCCCCC/C=C/C1CC(=O)OC1=O (stereo not given)
not listed: [17] | [18] | [19]
inactive: all other assays above

COC(=O)c1cc(Cl)c(NC(C)=O)cc1OC
not listed: [4] | [7] | [18] | [19]
inactive: all other assays above

COc1cc(NS(=O)(=O)c2ccc(N)cc2)ncn1
not listed: [6] | [7] | [9] | [16] | [19]
inactive: all other assays above

CC(C)(C)OC=O
not listed: [6] | [13] | [17] | [18] | [19]
inactive: all other assays above

CCCCNCC
not listed: [4]
inactive: all other assays above

COC(=O)C(c1ccccc1Cl)N1CCc2sccc2C1 (stereo not given)
not listed: [7] | [16] | [17]
inactive: all other assays above

CCCCC(CC)COC(=O)CC#N (stereo not given)
not listed: [6] | [16] | [18] | [19]
inactive: all other assays above

Cc1nnc(C(=O)NC(C)(C)c2nc(C(=O)NCc3ccc(F)cc3)c(O)c(=O)n2C)o1
not listed: [10] | [13] | [17]
inactive: all other assays above

COC(C)(C)CC(C)=O
not listed: [2] | [3] | [7]
inactive: all other assays above

CCCc1ncc(C(=O)O)s1
not listed: [2] | [3] | [4] | [7]
inactive: all other assays above

NC(=O)CC[C@@H](N)C(=O)O
not listed: [2] | [9] | [13] | [16]
inactive: all other assays above
